Test results from paper PMC7826789 (International Journal of Molecular Sciences, 2021).

Tests used:
Conditions in all cases: Compound Concentration (nM):1000
EIF2AK1 = system: EIF2AK1
EPHA1 = system: EPHA1
EPHA2 = system: EPHA2
EPHA3 = system: EPHA3
EPHA4 = system: EPHA4
EPHA5 = system: EPHA5
EPHA6 = system: EPHA6
EPHA7 = system: EPHA7
EPHA8 = system: EPHA8
EPHB1 = system: EPHB1
EPHB2 = system: EPHB2
EPHB3 = system: EPHB3
EPHB4 = system: EPHB4
EPHB6 = system: EPHB6
ERBB2 = system: ERBB2
ERBB3 = system: ERBB3
ERBB4 = system: ERBB4
ERK1 = system: T1, ERK1
T1 construct: gene MAPK3

ERK2 = system: T2, ERK2
T2 construct: gene MAPK1

ERK3 = system: T3, ERK3
T3 construct: gene MAPK6
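Note: KINOMEscan scanMAX binding as percent activity remaining versus control; lower means stronger binding.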

SMILES | Percent Control (EIF2AK1) [%] | Percent Control (EPHA1) [%] | Percent Control (EPHA2) [%] | Percent Control (EPHA3) [%] | Percent Control (EPHA4) [%] | Percent Control (EPHA5) [%] | Percent Control (EPHA6) [%] | Percent Control (EPHA7) [%] | Percent Control (EPHA8) [%] | Percent Control (EPHB1) [%] | Percent Control (EPHB2) [%] | Percent Control (EPHB3) [%] | Percent Control (EPHB4) [%] | Percent Control (EPHB6) [%] | Percent Control (ERBB2) [%] | Percent Control (ERBB3) [%] | Percent Control (ERBB4) [%] | Percent Control (ERK1) [%] | Percent Control (ERK2) [%] | Percent Control (ERK3) [%]
NS(=O)(=O)c1ccc(N/N=C2\C(=O)Nc3ccc(-c4cnco4)cc32)cc1 [GW276655] | 58 | 79 | 100 | 85 | 88 | 89 | 87 | 100 | 94 | 96 | 100 | 86 | 84 | 58 | 91 | 76 | 66 | 75 | 77 | 87
CN(C)CCNC(=O)Nc1ccc(N(C)c2ccnc(Nc3ccc(CS(C)(=O)=O)cc3)n2)cc1.Cl [GW830900A] | 88 | 76 | 89 | 85 | 100 | 90 | 100 | 81 | 78 | 78 | 100 | 100 | 100 | 28 | 100 | 93 | 81 | 100 | 85 | 94
CC1=C(C(=O)Nc2ccc3[nH]ncc3c2)C(c2ccc3ccccc3c2)CC(=O)N1 (centres unmarked) [GSK270822A] | 87 | 93 | 88 | 85 | 82 | 100 | 90 | 98 | 99 | 99 | 86 | 89 | 84 | 86 | 83 | 100 | 100 | 66 | 79 | 100
COc1cc2ncnc(Nc3ccc4c(cnn4Cc4ccccc4)c3)c2cc1OC.Cl [GW282449A] | 100 | 100 | 100 | 100 | 100 | 100 | 100 | 100 | 100 | 100 | 100 | 100 | 100 | 12 | 0 | 0 | 0 | 100 | 100 | 100
CN(C)c1cc2c(Nc3ccc4c(cnn4Cc4ccccc4)c3)ncnc2cn1 [GW282974X] | 100 | 89 | 100 | 98 | 95 | 33 | 87 | 95 | 90 | 90 | 100 | 75 | 85 | 24 | 0 | – | 24 | 100 | 37 | –
NS(=O)(=O)c1ccc(Nc2ncc(-c3ccccc3)o2)cc1 [GW572399X] | 100 | 100 | 100 | 100 | 97 | 100 | 100 | 84 | 81 | 91 | 100 | 94 | 100 | 35 | 70 | 74 | 100 | 100 | 100 | 100
COc1ccc2c(-c3ccnc(Nc4cccc(OC(F)(F)F)c4)n3)cnn2n1 [GW810372X] | 100 | 64 | 91 | 100 | 86 | 100 | 100 | 100 | 100 | 100 | 100 | 100 | 100 | 83 | 100 | 65 | 100 | 100 | 100 | 100
COc1cc2ncn(-c3cc(O[C@H](C)c4ccccc4Cl)c(C(N)=O)s3)c2cc1OC [GSK237701A] | 92 | 100 | 100 | 100 | 72 | 100 | 83 | 88 | 89 | 81 | 90 | 92 | 85 | 16 | 100 | 89 | 63 | 100 | 100 | 82
COc1cc(/C=N/Nc2ncnc3[nH]ncc23)ccc1O [GW578748X] | 100 | 92 | 96 | 58 | 74 | 90 | 100 | 100 | 100 | 100 | 100 | 100 | 100 | 1.6 | 57 | 64 | 100 | 100 | 100 | 57
C/C(Nc1ccc(S(N)(=O)=O)cc1)=C1/C(=O)Nc2ccccc21 [GW335962X] | 100 | 100 | 98 | 100 | 92 | 100 | 85 | 100 | 100 | 100 | 100 | 89 | 86 | 93 | 100 | 74 | 100 | 91 | 100 | 93
CN1CCN(C(=O)c2ccc(NC(=O)Nc3ccc(N(C)c4ccnc(Nc5ccc(CS(C)(=O)=O)cc5)n4)cc3)cc2)CC1.Cl [GW830263A] | 100 | 56 | 85 | 79 | 85 | 99 | 76 | 92 | 89 | 87 | 76 | 100 | 85 | 4.3 | 100 | 85 | 77 | 100 | 100 | 100
NS(=O)(=O)c1ccc(N/N=C2\C(=O)Nc3ccc(C(=O)NCc4ccncc4)cc32)cc1 [GW300657X] | 100 | 100 | 89 | 100 | 88 | 94 | 100 | 100 | 99 | 100 | 93 | 98 | 100 | 16 | 80 | 53 | 93 | 100 | 88 | 87
COc1cc(C)c(N(C)C(=O)CN(C)C)cc1Nc1nc(Nc2cccc(F)c2C(N)=O)c2cc[nH]c2n1 [GSK2219385] | 100 | 93 | 86 | 100 | 95 | 100 | 100 | 100 | 94 | 99 | 100 | 93 | 100 | 74 | 94 | 57 | 86 | 65 | 100 | 90
CC1=C(C(=O)Nc2ccc3[nH]ncc3c2)C(c2ccc(Cl)c(Cl)c2)CC(=O)N1 (centres unmarked) [GSK299115A] | 100 | 100 | 98 | 86 | 96 | 95 | 100 | 100 | 100 | 74 | 100 | 98 | 94 | 99 | 92 | 100 | 36 | 72 | 76 | 77
Cl.O=C(Nc1ccc(Oc2ccc3[nH]c(NC(=O)c4ccccc4)nc3c2)cc1)Nc1cc(C(F)(F)F)ccc1F [GW709042A] | 100 | 75 | 69 | 100 | 62 | 90 | 34 | 54 | 16 | 82 | 76 | 90 | 84 | 28 | 92 | 70 | 100 | 100 | 100 | 84
COc1cc(C=NNc2ncnc3c2cnn3-c2ccccc2)ccc1O [GW513184X] | 100 | 100 | 100 | 100 | 100 | 83 | 100 | 90 | 94 | 99 | 93 | 100 | 100 | 3.9 | 81 | 66 | 100 | 100 | 82 | 15
Cc1cc(O)cc(C)c1/C=C/c1cncc(C(N)=O)c1 [GW435821X] | 100 | 47 | 62 | 63 | 51 | 88 | 100 | 100 | 28 | 82 | 100 | 100 | 100 | 6.6 | 61 | 43 | 100 | 100 | 100 | 100
Cl.O=S1CCN(Cc2ccc(-c3ccc4ncnc(Nc5ccc(OCc6ccccc6)c(F)c5)c4c3)o2)CC1 [GW576924A] | 100 | 100 | 100 | 100 | 95 | 100 | 100 | 100 | 95 | 100 | 100 | 100 | 100 | 100 | 0 | 58 | 22 | 100 | 100 | 100
Cl.c1ccc(Cc2nc3ccc(Nc4ncnc5ccccc45)cc3[nH]2)cc1 [GR269666A] | 100 | 100 | 100 | 100 | 100 | 100 | 100 | 100 | 100 | 100 | 100 | 100 | 100 | 81 | 0 | 20 | 1.8 | 100 | 100 | 100
COc1ccccc1-c1cc(/C=C2\C(=O)Nc3ncc(Br)cc32)cc(Br)c1O [GW442130X] | 100 | 100 | 100 | 98 | 100 | 100 | 100 | 100 | 100 | 100 | 100 | 100 | 100 | 42 | 100 | 95 | 100 | 87 | 100 | 100
